Data taken from PubChem BioAssay AID1117264 (The Scripps Research Institute Molecular Screening Center, 2014).
Hit rate of the full screen: of about 89,000 compounds, about 440 (0.49%) were called active.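 How the source made its calls: active means inhibition above the mean inhibition across all screened compounds plus 3 SD (cut at about 11% in these data); inactive means the rest.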 The list comes from a sample in which actives are over-represented; it also holds similar structures and randomly drawn compounds.

target: RNA-editing ligase 1, mitochondrial (Trypanosoma brucei brucei) (UniProt P86926); experiment: T. brucei editing ligase REL1 blockade – biochemical, FRET fluorescence, primary screen (AID 1117264); conditions: TbREL1 RNA ligation, at 9.66 µM, active compounds read high;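 further: 0% = plate median of test wells and 100% = NSC42067 control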
Sequence (P86926 whole entry, looked up): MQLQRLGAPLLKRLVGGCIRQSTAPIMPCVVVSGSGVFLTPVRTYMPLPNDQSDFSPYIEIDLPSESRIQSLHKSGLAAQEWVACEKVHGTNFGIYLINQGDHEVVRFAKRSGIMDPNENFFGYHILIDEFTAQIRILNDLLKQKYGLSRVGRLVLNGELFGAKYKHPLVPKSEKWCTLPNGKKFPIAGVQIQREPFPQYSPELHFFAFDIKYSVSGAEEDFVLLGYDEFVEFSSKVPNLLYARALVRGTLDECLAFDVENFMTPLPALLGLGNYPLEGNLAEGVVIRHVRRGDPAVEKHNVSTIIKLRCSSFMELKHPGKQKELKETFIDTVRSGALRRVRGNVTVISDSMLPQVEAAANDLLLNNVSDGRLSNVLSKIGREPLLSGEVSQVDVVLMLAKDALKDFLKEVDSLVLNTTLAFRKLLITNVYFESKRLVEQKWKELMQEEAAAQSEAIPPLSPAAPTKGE

inhibition, active:
CCCCCn1c(=O)[nH]c2cc(C(=O)NCCCN3CCCCC3C)ccc2c1=O (stereo not drawn) 11.5%, CN1CCN(/N=C2/C(=O)Nc3ccc([N+](=O)[O-])cc32)CC1 11.2%, O=C(Nn1cc(C(=O)N2CCN(c3ccccc3F)CC2)c2ccccc2c1=O)c1cnccn1 12.8%, COc1cc(NC(=O)CCS(=O)(=O)c2ccc3c(c2)oc(=O)n3C)cc(OC)c1 12.5%, Nc1ccc2nc3c(=O)[nH]c(=S)[nH]c3nc2c1 50.5%, C=CCn1c(=S)[nH]c2scc(-c3ccco3)c2c1=O 20.5%, COc1cc(/C=C/C(=O)n2cnc3ccccc32)cc(OC)c1OC 12%

inhibition, inactive:
O=C(Nc1ccon1)c1nc[nH]c1C(=O)NCc1ccccc1 5.43%, COCCN(Cc1ccccc1)C(=O)Cc1ccc(S(=O)(=O)N2CCOCC2)s1 -2.32%, CN(CC(=O)Nc1c(Cl)cccc1Cl)C(=O)c1ccncc1 -0.71%, CCCn1c(CCNc2nc(-c3ccc(OC)cc3)cs2)nc2ccccc21 1.63%, COC(=O)CN1C(=O)[C@H]2[C@@H](/C=C/c3ccccc3)N3C(=O)CN(CC4CC4)C(=O)[C@@]3(Cc3ccccc3)[C@H]2C1=O -1.86%, CCc1ccc(CN2C(=O)c3ccccc3C2C(=O)NCC2CCCO2)cc1 (stereo not drawn) -0.89%, Cc1ccc(S(=O)(=O)N(C)C)cc1NC(=O)COC(=O)c1c(C)noc1C -2.07%, COC(=O)C1CN(CCc2ccccc2)CCS(=O)(=O)N1Cc1cccc(Cl)c1 (stereo not drawn) 1.04%, CC(Oc1ccccc1)C(=O)Nc1c2c(nn1-c1ccccc1)CS(=O)C2 (stereo not drawn) 0.74%, COc1ccc(N2C(=O)CC(SC(C)C)C2=O)cc1 (stereo not drawn) -3.91%, O=C(NNC1CC(=O)N(c2cccc(Cl)c2)C1=O)c1cccnc1 (stereo not drawn) 0.41%, COC(=O)C1=C(C)N(Cc2cccc(C(F)(F)F)c2)C(=NCc2ccccc2)NC1c1ccc(Cl)cc1 (stereo not drawn) 10.5%, O=C1CCC/C=C\C[C@@H](CC(=O)N(CCO)Cc2ccccc2)C(=O)NCCO1 3.07%, Cc1cccc(NC(=S)NC23CN4CN(CN(C4)C2)C3)c1 -3.73%, CCC1CCCCN1CCCNC(=O)C1CCC(Cn2c(=O)[nH]c3ccccc3c2=O)CC1 (stereo not drawn) 0.83%, COc1ccccc1-n1cnc2cc(NS(=O)(=O)c3ccccc3)ccc21 0.63%, C[C@H](NC(=O)c1ccccc1Cl)C(=O)OCC(=O)N1CCN(c2ccccc2)CC1 -4.27%, Cc1ccc(CN(Cc2cccnc2)C(=S)Nc2cccc(Cl)c2C)cc1 -3.35%, Cc1cccc(NC(=S)N2CCCC(c3nc4ccccc4[nH]3)C2)c1 (stereo not drawn) -6.41%, CCOC(=O)N1CCN(C(=O)c2ccccc2N(Cc2ccccc2)S(=O)(=O)c2ccc(OC)cc2)CC1 -1.48%, O=C1CC(N2CCN(C(c3ccccc3)c3ccccc3)CC2)C(=O)N1 (stereo not drawn) 4.81%, O=C(CCNC(=O)Cn1ccc2ccccc2c1=O)NCCC1=CCCCC1 -2.59%, COCC(=O)N(C)[C@H]1C[C@H]2c3cc(Oc4ccccc4C)ccc3CCN2C(=O)[C@H]1[C@H](C)O 1.02%, O=C(O)c1ccc(S(=O)(=O)N2CCOCC2)o1 0.79%, COc1ccc(N2CCN(CCNS(=O)(=O)c3ccc([N+](=O)[O-])cc3)CC2)cc1 -4.76%, CC1CCN(S(=O)(=O)c2ccc3[nH]c(=O)ccc3c2)CC1 2.13%, Nc1c(Cl)cc(-c2csc(N3CCCC3c3nc4cc(Cl)c(Cl)cc4n3CCOCCO)n2)cc1Cl (stereo not drawn) -4.69%, CC(C)NC(=O)C1(C)CCCCN1Cc1cccc(C(F)(F)F)c1 (stereo not drawn) -3.05%, CCOC(=O)[C@H]1[C@H]2COc3ccc(Cl)cc3[C@@H]2N2C(=O)c3cc(C)ccc3NC(=O)[C@@]12C -1.49%, Cc1cc(NC(=O)C(C)N2C(=O)c3ccccc3S2(=O)=O)no1 (stereo not drawn) 3.27%, CC1=C(C(=O)N(C)C)C(c2ccccc2OC(F)F)NC(=O)N1 (stereo not drawn) -1.25%, Cc1cccc(C(=O)Nc2ccc3c(c2)C(=O)N(CC(C)C)C3=O)c1 5.77%, Cc1cccc(Nc2nnc(SCC(=O)c3c(N)n(C4CC4)c(=O)[nH]c3=O)s2)c1C 1.72%, CC(=O)Nc1ccc(NC(=O)CSC2=NS(=O)(=O)c3ccccc3N2)cc1 2.64%, Cc1ccnc(NC(=O)c2ccco2)n1 2%, Cc1ccc(NS(=O)(=O)c2ccc(C(C)C)cc2)cc1S(=O)(=O)N1CCOCC1 -0.97%, CC(C)(C)OC(=O)c1c(N)n(CCCN2CCCC2=O)c2nc3ccccc3nc12 -0.01%, C[C@H](NC(=O)c1[nH]cnc1C(=O)Nc1nccs1)c1ccccc1 2.49%, O=C(CN1CCN(c2ccccn2)CC1)NCc1cccs1 -2.97%, COc1cc(NS(=O)(=O)c2ccc(NC(C)=O)cc2)cc(OC)c1 0.52%, COc1ccc(N2C(=O)CC(Nc3ccc(F)cc3)C2=O)c([N+](=O)[O-])c1 (stereo not drawn) -1.86%, O=C(N/N=C/c1cccc([N+](=O)[O-])c1)c1ccncc1 7.99%, CC(=O)Nc1ccc(NC(=O)[C@@H](NC(=O)c2cccc(C)c2)C(C)C)cc1 1.63%, COc1ccc(S(=O)(=O)N2CCOCC2)cc1NC(=O)CC1CC2CCC1C2 (stereo not drawn) -2.41%, Cc1nc(C)c(C(=O)Nc2cccc(C)c2C)o1 -2.18%, CC(C#N)OC(=O)c1cccnc1SCC(=O)Nc1ccc2c(c1)OCO2 (stereo not drawn) -2.63%
